Measured values as given in PubChem BioAssay (NCI).
Compounds without any hit were thinned out: in the full panel of roughly 79,000, 15% have a hit. The source made the active and inactive calls. Rule as the data show it: active = growth inhibition above about 70%; inactive = the rest.

Key:
[1] = NCI Yeast Anticancer Drug Screen. Data for the wt1 strain (AID 149);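 also: 0% = growth of vehicle-treated wt1 cultures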; conditions: S. cerevisiae wt1 strain (SPY 50644) growth inhibition, active compounds read high
Outline: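 Each compound is tested on wt1 yeast and the loss of growth versus vehicle gives the inhibition value.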

[2] = NCI Yeast Anticancer Drug Screen. Data for the rad50EPP+ strain (AID 151);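 also: 0% = growth of vehicle-treated control cultures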; conditions: S. cerevisiae rad50 mutant strain, active compounds read high
Outline: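 Strain rad50EPP+; compound exposure; % growth inhibition vs vehicle.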

[3] = NCI Yeast Anticancer Drug Screen. Data for the mgt1 strain (AID 153); conditions: S. cerevisiae mgt1 mutant growth inhibition, active compounds read high
Outline: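 Read-out: yeast growth inhibition vs vehicle control. Strain mgt1, drawn from a panel altered in DNA damage repair or cell cycle control.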

[4] = NCI Yeast Anticancer Drug Screen. Data for the rad50 strain (AID 155);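 also: 0% = growth of vehicle-only cultures of the same strain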; conditions: S. cerevisiae rad50 strain growth inhibition, active compounds read high
Outline: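 Vehicle-treated cultures provide the reference for the growth inhibition reported for compound-exposed, repair-deficient yeast.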

[5] = NCI Yeast Anticancer Drug Screen. Data for the mec2-1 strain (AID 157); conditions: S. cerevisiae mec2-1 strain, active compounds read high
Outline: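 Cells of the genetically defined mec2-1 yeast strain are incubated with test compound. Inhibition of growth is calculated against vehicle-treated controls.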

[6] = NCI Yeast Anticancer Drug Screen. Data for the rad14 strain (AID 159);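 also: 0% = growth of vehicle-treated control cultures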; conditions: S. cerevisiae rad14 strain growth inhibition, active compounds read high
Outline: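 Inhibition of growth is reported for a repair-deficient yeast mutant following compound treatment, calculated relative to cultures that received vehicle.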

[7] = NCI Yeast Anticancer Drug Screen. Data for the sgs1 mgt1 strain (AID 161);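 also: 0% = growth of cultures given vehicle only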; conditions: S. cerevisiae sgs1 mgt1 strain, active compounds read high
Outline: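 Read-out: growth inhibition vs vehicle controls. Cells: mutant yeast strain deficient in DNA damage repair.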

[8] = NCI Yeast Anticancer Drug Screen. Data for the CLN2oe strain (AID 163);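 also: 0% = growth of vehicle-only control cultures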; conditions: S. cerevisiae CLN2oe strain, active compounds read high
Outline: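 Strain altered in cell-cycle control, incubated with compound; growth compared to solvent-treated controls.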

[9] = NCI Yeast Anticancer Drug Screen. Data for the cln2 rad14 strain (AID 165);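 also: 0% = growth equal to vehicle treated cultures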; conditions: S. cerevisiae cln2 rad14 strain, active compounds read high
Outline: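 The screen exposed genetically defined yeast (cln2 rad14) to test compounds and scored growth inhibition relative to vehicle-treated controls.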

[10] = NCI Yeast Anticancer Drug Screen. Data for the bub3 strain (AID 167); conditions: S. cerevisiae bub3 mutant strain, active compounds read high
Outline: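 Mutant yeast screening strain plus compound; vehicle-treated cultures serve as the 0% inhibition reference.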

[11] = NCI Yeast Anticancer Drug Screen. Data for the wt2 strain (AID 169); conditions: S. cerevisiae wt2 strain growth inhibition, active compounds read high
Outline: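 Steps: yeast strain treated with compound; growth recorded; inhibition calculated relative to cultures given vehicle alone.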

[12] = NCI Yeast Anticancer Drug Screen. Data for the mlh1 strain (AID 171);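 also: 0% = growth of vehicle-treated control cultures of the same strain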; conditions: S. cerevisiae mlh1 strain growth inhibition, active compounds read high
Outline: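 Yeast screen: mutant strain plus compound, growth scored against vehicle control wells.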

[13] = NCI Yeast Anticancer Drug Screen. Data for the sgs1 strain (AID 173);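 also: 0% = growth of vehicle-only control cultures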; conditions: S. cerevisiae sgs1 mutant, active compounds read high
Outline: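 Inhibition of yeast growth served as the measure. The mutant strain was treated with each compound, and growth was normalised to cultures receiving vehicle alone.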

[14] = NCI Yeast Anticancer Drug Screen. Data for the rad18 strain (AID 177); conditions: S. cerevisiae rad18 mutant growth inhibition, active compounds read high
Outline: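 Inhibition values reflect reduced yeast growth compared with vehicle-treated controls, using a strain engineered with a DNA damage repair defect.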

[15] = NCI Yeast Anticancer Drug Screen. Data for the rad52 strain (AID 147);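 also: 0% = growth of vehicle-treated control cultures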; conditions: S. cerevisiae rad52 mutant growth inhibition, active compounds read high
Outline: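 Genetically altered yeast (DNA damage repair defect) treated with compound; inhibition calculated relative to vehicle.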

[16] = NCI Yeast Anticancer Drug Screen. Data for the mlh1 rad18 strain (AID 175); conditions: S. cerevisiae mlh1 rad18 strain growth inhibition, active compounds read high
Outline: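 Compound-treated yeast growth, normalised to vehicle controls. Strain bears defined DNA repair mutations.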

[17] = at 5.0 µM (retest, dose inferred, filed as 0.5)
[18] = at 50.0 µM (retest, dose inferred, filed as 5.0)

Measured: growth inhibition

N#CC1=C(N)N(/N=C/c2ccccc2)C(c2ccccc2)C1(C#N)C#N (stereo not drawn)
inactive: [1]; at 1.2 µM 12% | [1]; at 3.7 µM 12% | [1]; at 11.0 µM 10% | [1]; at 33.0 µM 55% | [1]; at 100.0 µM 58% | [2]; at 1.2 µM 20% | [2]; at 3.7 µM 14% | [2]; at 11.0 µM 8% | [2]; at 33.0 µM 23% | [2]; at 100.0 µM 5% | [3]; at 1.2 µM 8% | [3]; at 3.7 µM 33% | [4]; at 1.2 µM 5% | [4]; at 3.7 µM 17% | [4]; [17] 16% | [4]; at 11.0 µM 66% | [4]; at 50.0 µM 39.9% | [5]; at 1.2 µM 9% | [5]; at 3.7 µM 31% | [5]; [17] 4% | [5]; at 50.0 µM 58.5% | [6]; at 1.2 µM 4% | [6]; at 3.7 µM 19% | [6]; at 11.0 µM 45% | [7]; [17] 5% | [8]; at 1.2 µM 25% | [8]; at 3.7 µM 40% | [8]; at 11.0 µM 64% | [9]; [17] -4% | [9]; [18] 46% | [9]; at 50.0 µM 45.7% | [10]; at 1.2 µM 9% | [10]; at 3.7 µM 21% | [10]; [17] 13% | [10]; at 50.0 µM 65.7% | [11]; at 1.2 µM -9% | [11]; at 3.7 µM 51% | [12]; at 1.2 µM 13% | [12]; at 3.7 µM 27% | [13]; at 1.2 µM 15% | [13]; at 3.7 µM 41% | [14]; at 1.2 µM 3% | [14]; at 3.7 µM 22%
active: [3]; at 11.0 µM 84% | [3]; at 33.0 µM 96% | [3]; at 100.0 µM 95% | [4]; at 33.0 µM 90% | [4]; [18] 83% | [4]; at 100.0 µM 87% | [5]; at 11.0 µM 72% | [5]; at 33.0 µM 91% | [5]; [18] 87% | [5]; at 100.0 µM 87% | [6]; at 33.0 µM 89% | [6]; at 100.0 µM 90% | [7]; [18] 76% | [7]; at 50.0 µM 76.6% | [8]; at 33.0 µM 88% | [8]; at 100.0 µM 93% | [10]; at 11.0 µM 77% | [10]; at 33.0 µM 93% | [10]; [18] 88% | [10]; at 100.0 µM 95% | [11]; at 11.0 µM 94% | [11]; at 33.0 µM 86% | [11]; at 100.0 µM 87% | [12]; at 11.0 µM 79% | [12]; at 33.0 µM 95% | [12]; at 100.0 µM 93% | [13]; at 11.0 µM 80% | [13]; at 33.0 µM 93% | [13]; at 100.0 µM 95% | [14]; at 11.0 µM 81% | [14]; at 33.0 µM 89% | [14]; at 100.0 µM 89%

NC1CCCCC1N.Nc1c(N=Nc2ccc(-c3ccc(N=Nc4cc(S(=O)(=O)[O-])c5ccccc5c4N)cc3)cc2)cc(S(=O)(=O)[O-])c2ccccc12.[OH3+].[OH3+].[Pt+4]
inactive: [15]; at 1.2 µM 0% | [15]; at 3.7 µM 4% | [15]; at 11.0 µM 47% | [15]; at 100.0 µM 65% | [2]; at 1.2 µM -7% | [2]; at 3.7 µM 13% | [2]; at 100.0 µM 60% | [3]; at 1.2 µM 1% | [3]; at 3.7 µM 12% | [4]; at 1.2 µM 2% | [4]; at 3.7 µM 1% | [4]; [17] 1% | [4]; at 11.0 µM 28% | [5]; at 1.2 µM 0% | [5]; at 3.7 µM 9% | [5]; at 11.0 µM 66% | [7]; [17] 38% | [8]; at 1.2 µM 1% | [8]; at 3.7 µM -1% | [8]; at 11.0 µM 22% | [8]; at 100.0 µM 63% | [9]; [17] 66% | [9]; at 50.0 µM 69.8% | [10]; at 1.2 µM -1% | [10]; at 3.7 µM -1% | [10]; at 11.0 µM 54% | [10]; at 100.0 µM 68% | [11]; at 1.2 µM -1% | [11]; at 3.7 µM 10% | [12]; at 1.2 µM -1% | [12]; at 3.7 µM 7% | [12]; at 100.0 µM 65% | [13]; at 1.2 µM 4% | [13]; at 3.7 µM 22% | [14]; at 1.2 µM 1% | [14]; at 3.7 µM -2% | [14]; at 11.0 µM 25%
active: [15]; at 33.0 µM 80% | [2]; at 11.0 µM 91% | [2]; at 33.0 µM 88% | [3]; at 11.0 µM 90% | [3]; at 33.0 µM 94% | [3]; at 100.0 µM 84% | [4]; at 33.0 µM 89% | [4]; [18] 83% | [4]; at 50.0 µM 86.7% | [4]; at 100.0 µM 70% | [5]; [17] 88% | [5]; at 33.0 µM 92% | [5]; [18] 84% | [5]; at 50.0 µM 80.9% | [5]; at 100.0 µM 77% | [7]; [18] 89% | [7]; at 50.0 µM 84.9% | [8]; at 33.0 µM 89% | [9]; [18] 78% | [10]; [17] 91% | [10]; at 33.0 µM 90% | [10]; [18] 83% | [10]; at 50.0 µM 82.5% | [11]; at 11.0 µM 86% | [11]; at 33.0 µM 90% | [11]; at 100.0 µM 70% | [12]; at 11.0 µM 81% | [12]; at 33.0 µM 90% | [13]; at 11.0 µM 95% | [13]; at 33.0 µM 93% | [13]; at 100.0 µM 80% | [16]; [17] 77% | [16]; [18] 78% | [16]; at 50.0 µM 85.2% | [14]; at 33.0 µM 88% | [14]; at 100.0 µM 71%

CCOC1Oc2ccccc2-c2nc(N)ncc21 (stereo not drawn)
inactive: [15]; at 1.2 µM 7% | [15]; at 3.7 µM 6% | [15]; at 11.0 µM 3% | [15]; at 33.0 µM 3% | [15]; at 100.0 µM -5% | [3]; at 1.2 µM -2% | [3]; at 3.7 µM 10% | [3]; at 11.0 µM 4% | [3]; at 33.0 µM 9% | [3]; at 100.0 µM 6% | [4]; at 1.2 µM -2% | [4]; at 3.7 µM -13% | [4]; [17] 17% | [4]; at 11.0 µM -5% | [4]; at 33.0 µM 0% | [4]; at 100.0 µM -33% | [5]; at 1.2 µM 13% | [5]; at 3.7 µM 6% | [5]; [17] 3% | [5]; at 11.0 µM -2% | [5]; at 33.0 µM -8% | [5]; [18] 39% | [5]; at 100.0 µM -15% | [6]; at 1.2 µM -3% | [6]; at 3.7 µM -5% | [6]; at 11.0 µM -4% | [6]; at 33.0 µM -1% | [6]; at 100.0 µM -4% | [7]; [17] 10% | [7]; at 50.0 µM -4.55% | [9]; [17] 22% | [9]; [18] 37% | [9]; at 50.0 µM -20.9% | [10]; at 1.2 µM 4% | [10]; at 3.7 µM -7% | [10]; [17] 2% | [10]; at 11.0 µM -12% | [10]; at 33.0 µM -5% | [10]; [18] 23% | [10]; at 50.0 µM -16.8% | [10]; at 100.0 µM -9% | [11]; at 1.2 µM -3% | [11]; at 3.7 µM -7% | [11]; at 11.0 µM -7% | [11]; at 33.0 µM -2% | [11]; at 100.0 µM -10% | [13]; at 1.2 µM 3% | [13]; at 3.7 µM 11% | [13]; at 11.0 µM 5% | [13]; at 33.0 µM -9% | [13]; at 100.0 µM -9% | [14]; at 1.2 µM 4% | [14]; at 3.7 µM 7% | [14]; at 11.0 µM -1% | [14]; at 33.0 µM 3% | [14]; at 100.0 µM -2%
active: [4]; [18] 75% | [4]; at 50.0 µM 88.3% | [5]; at 50.0 µM 85.4% | [7]; [18] 85%
